Where “and” joins values, the source holds several entries; their conditions need not be identical. Equal entries are not always repeated. The panel holds about 79,000 compounds, 15% with a hit somewhere; the sample as a whole holds those more often. A structure can be active in one record and inactive in another. Calls of active or inactive are those of the source. No stated cut-off is given here; in the data, active means growth inhibition above about 70%; inactive means the rest.
How the values were obtained:
[1] = NCI Yeast Anticancer Drug Screen. Data for the rad52 strain (AID 147);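 further: 0% = growth of vehicle-treated control cultures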; settings: S. cerevisiae rad52 mutant growth inhibition, stronger effect = higher value
Procedure, shortened: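 Genetically altered yeast (DNA damage repair defect) treated with compound; inhibition calculated relative to vehicle.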

[2] = NCI Yeast Anticancer Drug Screen. Data for the wt1 strain (AID 149);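 further: 0% = growth of vehicle-treated wt1 cultures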; settings: S. cerevisiae wt1 strain (SPY 50644) growth inhibition, stronger effect = higher value
Procedure, shortened: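 Measured: growth of wt1 yeast under compound versus vehicle treatment, reported as inhibition.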

[3] = NCI Yeast Anticancer Drug Screen. Data for the rad50EPP+ strain (AID 151);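 further: 0% = growth of vehicle-treated control cultures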; settings: S. cerevisiae rad50 mutant strain, stronger effect = higher value
Procedure, shortened: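 Strain rad50EPP+; compound exposure; % growth inhibition vs vehicle.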

[4] = NCI Yeast Anticancer Drug Screen. Data for the mgt1 strain (AID 153); settings: S. cerevisiae mgt1 mutant growth inhibition, stronger effect = higher value
Procedure, shortened: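 Read-out: yeast growth inhibition vs vehicle control. Strain mgt1, drawn from a panel altered in DNA damage repair or cell cycle control.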

[5] = NCI Yeast Anticancer Drug Screen. Data for the rad50 strain (AID 155);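 further: 0% = growth of vehicle-only cultures of the same strain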; settings: S. cerevisiae rad50 strain growth inhibition, stronger effect = higher value
Procedure, shortened: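 Growth of the mutant yeast was measured after compound exposure and referenced to vehicle-treated cultures.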

[6] = NCI Yeast Anticancer Drug Screen. Data for the mec2-1 strain (AID 157); settings: S. cerevisiae mec2-1 strain, stronger effect = higher value
Procedure, shortened: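 Cells of the genetically defined mec2-1 yeast strain are incubated with test compound. Inhibition of growth is calculated against vehicle-treated controls.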

[7] = NCI Yeast Anticancer Drug Screen. Data for the rad14 strain (AID 159);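 further: 0% = growth of vehicle-treated control cultures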; settings: S. cerevisiae rad14 strain growth inhibition, stronger effect = higher value
Procedure, shortened: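 Here, inhibition of yeast growth was measured after compound exposure, using a strain with a genetic defect in DNA damage repair and vehicle-treated cultures as the reference.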

[8] = NCI Yeast Anticancer Drug Screen. Data for the sgs1 mgt1 strain (AID 161);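 further: 0% = growth of cultures given vehicle only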; settings: S. cerevisiae sgs1 mgt1 strain, stronger effect = higher value
Procedure, shortened: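 Genetically altered yeast, compound exposure, growth inhibition relative to vehicle.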

[9] = NCI Yeast Anticancer Drug Screen. Data for the CLN2oe strain (AID 163);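 further: 0% = growth of vehicle-only control cultures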; settings: S. cerevisiae CLN2oe strain, stronger effect = higher value
Procedure, shortened: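 Strain altered in cell-cycle control, incubated with compound; growth compared to solvent-treated controls.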

[10] = NCI Yeast Anticancer Drug Screen. Data for the cln2 rad14 strain (AID 165);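 further: 0% = growth equal to vehicle treated cultures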; settings: S. cerevisiae cln2 rad14 strain, stronger effect = higher value
Procedure, shortened: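 The screen exposed genetically defined yeast (cln2 rad14) to test compounds and scored growth inhibition relative to vehicle-treated controls.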

[11] = NCI Yeast Anticancer Drug Screen. Data for the bub3 strain (AID 167); settings: S. cerevisiae bub3 mutant strain, stronger effect = higher value
Procedure, shortened: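 Whole-cell yeast assay. The mutant strain was incubated with compounds, and growth inhibition was determined by comparison with vehicle-treated cells.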

[12] = NCI Yeast Anticancer Drug Screen. Data for the mlh1 strain (AID 171);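 further: 0% = growth of vehicle-treated control cultures of the same strain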; settings: S. cerevisiae mlh1 strain growth inhibition, stronger effect = higher value
Procedure, shortened: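 Yeast screen: mutant strain plus compound, growth scored against vehicle control wells.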

[13] = NCI Yeast Anticancer Drug Screen. Data for the sgs1 strain (AID 173);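 further: 0% = growth of vehicle-only control cultures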; settings: S. cerevisiae sgs1 mutant, stronger effect = higher value
Procedure, shortened: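 Inhibition of yeast growth served as the measure. The mutant strain was treated with each compound, and growth was normalised to cultures receiving vehicle alone.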

[14] = NCI Yeast Anticancer Drug Screen. Data for the mlh1 rad18 strain (AID 175); settings: S. cerevisiae mlh1 rad18 strain growth inhibition, stronger effect = higher value
Procedure, shortened: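 Compound-treated yeast growth, normalised to vehicle controls. Strain bears defined DNA repair mutations.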

[15] = at 5.0 µM (retest, dose inferred, filed as 0.5)
[16] = at 50.0 µM (retest, dose inferred, filed as 5.0)

Measured: growth inhibition

Cc1ccc(Sc2ccccc2N)cc1
inactive: [1]; at 1.2 µM 9% | [1]; at 3.7 µM -3% | [1]; at 11.0 µM -13% | [1]; at 33.0 µM 45% | [2]; at 1.2 µM 16% | [2]; at 3.7 µM 6% | [2]; at 11.0 µM -7% | [2]; at 33.0 µM 42% | [3]; at 1.2 µM 8% | [3]; at 3.7 µM -1% | [3]; at 11.0 µM 16% | [3]; at 33.0 µM 64% | [4]; at 1.2 µM 0% | [4]; at 3.7 µM -17% | [4]; at 11.0 µM -21% | [4]; at 33.0 µM 38% | [5]; at 1.2 µM 0% | [5]; at 3.7 µM -3% | [5]; [15] 31% and 32% | [5]; at 11.0 µM -12% | [5]; at 33.0 µM 17% | [6]; at 1.2 µM -30% | [6]; at 3.7 µM -18% | [6]; [15] 50% and 23% | [6]; at 11.0 µM -32% | [6]; at 33.0 µM 25% | [7]; at 1.2 µM -4% | [7]; at 3.7 µM -18% | [7]; at 11.0 µM -10% | [7]; at 33.0 µM 32% | [8]; [15] -5% and 43% | [9]; at 1.2 µM 22% | [9]; at 3.7 µM 12% | [9]; at 11.0 µM -3% | [9]; at 33.0 µM 46% | [10]; [15] 42% and 29% | [11]; at 1.2 µM -6% | [11]; at 3.7 µM -2% | [11]; [15] 34% and 40% | [11]; at 11.0 µM -10% | [11]; at 33.0 µM 24% | [12]; at 1.2 µM 5% | [12]; at 3.7 µM -6% | [12]; at 11.0 µM 14% | [12]; at 33.0 µM 57% | [13]; at 1.2 µM 8% | [13]; at 3.7 µM -2% | [13]; at 11.0 µM -3% | [13]; at 33.0 µM 51% | [14]; [15] 32% and 37%
active: [1]; at 100.0 µM 98% | [2]; at 100.0 µM 99% | [3]; at 100.0 µM 93% | [4]; at 100.0 µM 98% | [5]; at 50.0 µM 90.5% | [5]; at 100.0 µM 98% | [6]; at 50.0 µM 92.3% | [6]; at 100.0 µM 98% | [7]; at 100.0 µM 99% | [8]; [16] 91% and 73% | [8]; at 50.0 µM 93.2% | [9]; at 100.0 µM 98% | [10]; at 50.0 µM 91.7% | [11]; [16] 94% and 81% | [11]; at 50.0 µM 92% | [11]; at 100.0 µM 98% | [12]; at 100.0 µM 98% | [13]; at 100.0 µM 98% | [14]; [16] 90% and 73% | [14]; at 50.0 µM 90.5% and 91%
95% (active) and 62% (inactive): [5]; [16]
95% (active) and 64% (inactive): [6]; [16]
94% (active) and 67% (inactive): [10]; [16]

Reference: PubChem BioAssay (NCI)
